# From the supplement of paper PMC8728848
# The full list was thinned out, with the strongest signals kept by preference.
# B1: R2-fiber (Pseudomonas aeruginosa), Q9S576 (protein)
# chain: HHHHHHKVAKDLVVSLAYQVRTEDGVLVDESPVSAPLDYLHGHGSLISGLETALEGHEVGDKFDVAVGANDAYGQYDENLVQRVPKDVFMGVDELQVGMRFLAETDQGPVPVEITAVEDDHVVVDGNHMLAGQNLKFNVEVVAIREATEEELAHGHVHGAHDHHHDHDHDGCCGGHGHDHGHEHGGEGCCGGKGNGGCGCHENLYFQGVTAGMALAATDIPGLDASKLVSGVLAEQRLPVFARGLATAVSNSSDPNTATVPLMLTNHANGPVAGRYFYIQSMFYPDQNGNASQIATSYNATSEMYVRVSYAANPSIREWLPWQRCDIGGSFTKEADGELPGGVNLDSMVTSGWWSQSFTAQAASGANYPIVRAGLLHVYAASSNFIYQTYQAYDGESFYFRCRHSNTWFPWRRMWHGGDFNPSDYLLKSGFYWNALPGKPATFPPSAHNHDVGQLTSGILPLARGGVGSNTAAGARSTIGAGVPATASLGASGWWRDNDTGLIRQWGQVTCPADADASITFPIPFPTLCLGGYANQTSAFHPGTDASTGFRGATTTTAVIRNGYFAQAVLSWEAFGR
# Assays:
# Experiment in all cases: glycan array binding signal (z-score within array); higher = stronger binding
# Settings in all cases: glycan notation: IUPAC condensed, linker removed
# [1] = target: Fuc(a1-2)Gal(b1-3)GalNAc(a1-3)[Fuc(a1-2)]Gal(b1-4)GlcNAc
# In short: (§1)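 The Consortium for Functional Glycomics database supplied 3228 glycan arrays, of which those lacking an available protein sequence were dropped. The binding signal, a within-array Z-score, was averaged across arrays of the same protein sequence and across linkers. Negative scores can be read as non-binding.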
# [2] = target: Fuc(a1-2)Gal(b1-4)GlcNAc
# In short: as §1
# [3] = target: Fuc(a1-2)Gal(b1-4)GlcNAc(b1-3)Gal(b1-4)GlcNAc(b1-2)Man(a1-3)[Fuc(a1-2)Gal(b1-4)GlcNAc(b1-3)Gal(b1-4)GlcNAc(b1-2)Man(a1-6)]Man(b1-4)GlcNAc(b1-4)GlcNAc
# In short: as §1
# [4] = target: Fuc(a1-2)Gal(b1-4)GlcNAc(b1-6)GalNAc
# In short: as §1
# [5] = target: Fuc(a1-2)Gal(b1-4)[Fuc(a1-3)]GlcNAc(b1-3)[Neu5Ac(a2-6)Gal(b1-4)GlcNAc(b1-6)]Gal(b1-4)Glc
# In short: as §1
# [6] = target: Fuc(a1-2)[Gal(a1-3)]Gal(b1-4)GlcNAc(b1-3)[Fuc(a1-2)[Gal(a1-3)]Gal(b1-4)GlcNAc(b1-6)]GalNAc
# In short: as §1
# [7] = target: Fuc(a1-2)[GalNAc(a1-3)]Gal(b1-3)GlcNAc(b1-2)Man(a1-3)[Fuc(a1-2)[GalNAc(a1-3)]Gal(b1-3)GlcNAc(b1-2)Man(a1-6)]Man(b1-4)GlcNAc(b1-4)[Fuc(a1-6)]GlcNAc
# In short: as §1
# [8] = target: Fuc(a1-2)[GalNAc(a1-3)]Gal(b1-4)[Fuc(a1-3)]GlcNAc(b1-3)GalNAc
# In short: as §1
# [9] = target: Fuc(a1-3)[Gal(b1-4)]GlcNAc(b1-6)GalNAc
# In short: as §1
# [10] = target: Gal(a1-3)Gal
# In short: as §1
# [11] = target: Gal(a1-3)Gal(b1-3)GlcNAc(b1-6)GalNAc
# In short: as §1
# [12] = target: Gal(a1-3)Gal(b1-4)Glc
# In short: as §1
# [13] = target: Gal(b1-3)Gal(b1-4)GlcNAc
# In short: as §1
# [14] = target: Gal(b1-3)GalNAc
# In short: as §1
# [15] = target: Gal(b1-3)GlcNAc(b1-3)Gal(b1-4)GlcNAc(b1-6)[Gal(b1-3)GlcNAc(b1-3)]Gal(b1-4)Glc
# In short: as §1
# [16] = target: Gal(b1-3)GlcNAc(b1-3)Gal(b1-4)[Fuc(a1-3)]GlcNAc
# In short: as §1
# [17] = target: Gal(b1-3)[Fuc(a1-4)]GlcNAc(b1-2)Man
# In short: as §1
# [18] = target: Gal(b1-3)[Fuc(a1-4)]GlcNAc(b1-3)Gal(b1-4)[Fuc(a1-3)]GlcNAc
# In short: as §1
# [19] = target: Gal(b1-4)GlcNAc(b1-3)Gal(b1-4)GlcNAc(b1-2)[Gal(b1-4)GlcNAc(b1-3)Gal(b1-4)GlcNAc(b1-6)]Man(a1-6)[Gal(b1-4)GlcNAc(b1-3)Gal(b1-4)GlcNAc(b1-2)Man(a1-3)]Man(b1-4)GlcNAc(b1-4)GlcNAc
# In short: as §1
# [20] = target: Gal(b1-4)GlcNAc(b1-3)Gal(b1-4)GlcNAc(b1-3)Gal(b1-4)GlcNAc
# In short: as §1
# [21] = target: Gal(b1-4)GlcNAc(b1-3)GalNAc
# In short: as §1
# [22] = target: Gal3S(b1-4)Glc
# In short: as §1
# [23] = target: Gal3S(b1-4)[Fuc(a1-3)]Glc6S
# In short: as §1
# [24] = target: GalNAc3S(b1-4)GlcNAc
# In short: as §1
# [25] = target: GlcNAc(b1-2)[GlcNAc(b1-6)]Man(a1-6)[GlcNAc(b1-2)Man(a1-3)]Man(b1-4)GlcNAc(b1-4)[Fuc(a1-6)]GlcNAc
# In short: as §1
# [26] = target: GlcNAc(b1-3)Gal(b1-4)GlcNAc
# In short: as §1
# [27] = target: GlcNAc(b1-3)Gal(b1-4)GlcNAc(b1-2)Man(a1-3)[GlcNAc(b1-3)Gal(b1-4)GlcNAc(b1-2)Man(a1-6)]Man(b1-4)GlcNAc(b1-4)GlcNAc
# In short: as §1
# [28] = target: GlcNAc(b1-3)Gal(b1-4)GlcNAc(b1-3)Gal(b1-4)GlcNAc
# In short: as §1
# [29] = target: GlcNAc(b1-3)Gal(b1-4)GlcNAc(b1-6)[Gal(b1-3)]GalNAc
# In short: as §1
# [30] = target: GlcNAc(b1-3)[GlcNAc(b1-6)]GalNAc
# In short: as §1
# [31] = target: GlcNAc(b1-4)GlcNAc(b1-4)GlcNAc(b1-4)GlcNAc(b1-4)GlcNAc(b1-4)GlcNAc
# In short: as §1
# [32] = target: GlcNAc6S(b1-3)Gal(b1-4)GlcNAc
# In short: as §1
# [33] = target: Man(a1-2)Man(a1-3)[Man(a1-2)Man(a1-6)]Man(a1-6)[Man(a1-2)Man(a1-2)Man(a1-3)]Man
# In short: as §1
# [34] = target: Man(a1-3)[Man(a1-6)]Man(b1-4)GlcNAc(b1-4)[Fuc(a1-6)]GlcNAc
# In short: as §1
# [35] = target: Neu5Ac(a2-3)Gal
# In short: as §1
# [36] = target: Neu5Ac(a2-3)Gal(b1-3)GalNAc
# In short: as §1
# [37] = target: Neu5Ac(a2-3)Gal(b1-4)GlcNAc(b1-2)Man(a1-3)[Neu5Ac(a2-3)Gal(b1-4)GlcNAc(b1-2)Man(a1-6)]Man(b1-4)GlcNAc(b1-4)[Fuc(a1-6)]GlcNAc
# In short: as §1
# [38] = target: Neu5Ac(a2-3)Gal(b1-4)GlcNAc(b1-3)Gal(b1-4)GlcNAc(b1-3)[Neu5Ac(a2-3)Gal(b1-4)GlcNAc(b1-3)Gal(b1-4)GlcNAc(b1-6)]GalNAc
# In short: as §1
# [39] = target: Neu5Ac(a2-3)Gal6S(b1-4)[Fuc(a1-3)]GlcNAc
# In short: as §1
# [40] = target: Neu5Ac(a2-3)[GalNAc(b1-4)]Gal(b1-4)GlcNAc
# In short: as §1
# [41] = target: Neu5Ac(a2-6)Gal(b1-4)GlcNAc
# In short: as §1
# [42] = target: Neu5Ac(a2-6)Gal(b1-4)GlcNAc(b1-6)[Gal(b1-3)GlcNAc(b1-3)]Gal(b1-4)Glc
# In short: as §1
# [43] = target: Neu5Ac(a2-8)Neu5Ac(a2-8)Neu5Ac(a2-8)Neu5Ac(a2-3)[GalNAc(b1-4)]Gal(b1-4)Glc
# In short: as §1
# [44] = target: Neu5Ac9Ac(a2-3)Gal(b1-4)GlcNAc
# In short: as §1
# [45] = target: Neu5Gc(a2-3)Gal(b1-3)GlcNAc
# In short: as §1
binder,measurement,setting,value
B1,glycan array binding signal (z-score),[1],2.11
same,glycan array binding signal (z-score),[2],0.297
same,glycan array binding signal (z-score),[3],-1.36
same,glycan array binding signal (z-score),[4],-0.579
same,glycan array binding signal (z-score),[5],-0.021
same,glycan array binding signal (z-score),[6],2.68
same,glycan array binding signal (z-score),[7],-0.288
same,glycan array binding signal (z-score),[8],3.46
same,glycan array binding signal (z-score),[9],2.09
same,glycan array binding signal (z-score),[10],0.366
same,glycan array binding signal (z-score),[11],0.045
same,glycan array binding signal (z-score),[12],-0.505
same,glycan array binding signal (z-score),[13],-0.114
same,glycan array binding signal (z-score),[14],-0.235
same,glycan array binding signal (z-score),[15],0.141
same,glycan array binding signal (z-score),[16],0.162
same,glycan array binding signal (z-score),[17],-0.063
same,glycan array binding signal (z-score),[18],2.1
same,glycan array binding signal (z-score),[19],2.06
same,glycan array binding signal (z-score),[20],0.018
same,glycan array binding signal (z-score),[21],-1.43
same,glycan array binding signal (z-score),[22],-0.16
same,glycan array binding signal (z-score),[23],0.853
same,glycan array binding signal (z-score),[24],-0.587
same,glycan array binding signal (z-score),[25],14.6
same,glycan array binding signal (z-score),[26],-0.499
same,glycan array binding signal (z-score),[27],0.012
same,glycan array binding signal (z-score),[28],0.586
same,glycan array binding signal (z-score),[29],0.122
same,glycan array binding signal (z-score),[30],0.283
same,glycan array binding signal (z-score),[31],-0.525
same,glycan array binding signal (z-score),[32],-0.144
same,glycan array binding signal (z-score),[33],-0.717
same,glycan array binding signal (z-score),[34],-0.775
same,glycan array binding signal (z-score),[35],2.35
same,glycan array binding signal (z-score),[36],-0.092
same,glycan array binding signal (z-score),[37],5.23
same,glycan array binding signal (z-score),[38],-0.406
same,glycan array binding signal (z-score),[39],5.49
same,glycan array binding signal (z-score),[40],-0.151
same,glycan array binding signal (z-score),[41],3
same,glycan array binding signal (z-score),[42],0.031
same,glycan array binding signal (z-score),[43],0.115
same,glycan array binding signal (z-score),[44],-1.16
same,glycan array binding signal (z-score),[45],-0.167
